# Experimental data published in PubChem BioAssay (NCI).
# The panel holds about 79,000 compounds, 15% with a hit somewhere; the sample as a whole holds those more often. Unmarked numbers belong to inactive results. Activity calls are given as the source filed them. No stated cut-off is given here; in the data, active means growth inhibition above about 70%; inactive means the rest.
# Experiments:
# [1] = NCI Yeast Anticancer Drug Screen. Data for the rad52 strain (AID 147);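 further: 0% = growth of vehicle-treated control cultures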; details: S. cerevisiae rad52 mutant growth inhibition, stronger effect = higher value
# Summary of the method: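 Compounds are applied to a genetically defined yeast strain lacking normal DNA damage repair, and inhibition of growth is expressed relative to cultures given vehicle only.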
# [2] = NCI Yeast Anticancer Drug Screen. Data for the wt1 strain (AID 149);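 further: 0% = growth of vehicle-treated wt1 cultures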; details: S. cerevisiae wt1 strain (SPY 50644) growth inhibition, stronger effect = higher value
# Summary of the method: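 The wt1 strain was treated with compounds, and growth was compared with vehicle-treated cultures to give inhibition.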
# [3] = NCI Yeast Anticancer Drug Screen. Data for the rad50EPP+ strain (AID 151);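 further: 0% = growth of vehicle-treated control cultures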; details: S. cerevisiae rad50 mutant strain, stronger effect = higher value
# Summary of the method: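 Compounds were applied to the rad50EPP+ yeast strain, which bears a defined DNA repair alteration, and growth inhibition was determined relative to vehicle-treated cultures.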
# [4] = NCI Yeast Anticancer Drug Screen. Data for the mgt1 strain (AID 153); details: S. cerevisiae mgt1 mutant growth inhibition, stronger effect = higher value
# Summary of the method: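 Strain: mgt1 yeast, one of a set carrying defined DNA damage repair or cell cycle control alterations. Compound-treated growth compared with vehicle.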
# [5] = NCI Yeast Anticancer Drug Screen. Data for the rad50 strain (AID 155);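 further: 0% = growth of vehicle-only cultures of the same strain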; details: S. cerevisiae rad50 strain growth inhibition, stronger effect = higher value
# Summary of the method: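 Cells are treated with compound, grown, and their growth is then scored against vehicle-only cultures of the same repair-deficient yeast strain.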
# [6] = NCI Yeast Anticancer Drug Screen. Data for the mec2-1 strain (AID 157); details: S. cerevisiae mec2-1 strain, stronger effect = higher value
# Summary of the method: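 Strain: mec2-1 (DNA repair/cell cycle alteration). Compound exposure, then growth measured; inhibition expressed relative to vehicle.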
# [7] = NCI Yeast Anticancer Drug Screen. Data for the rad14 strain (AID 159);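 further: 0% = growth of vehicle-treated control cultures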; details: S. cerevisiae rad14 strain growth inhibition, stronger effect = higher value
# Summary of the method: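 Readout: yeast growth inhibition, referenced to vehicle-only cultures. Strain bears a defined alteration in DNA damage repair.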
# [8] = NCI Yeast Anticancer Drug Screen. Data for the sgs1 mgt1 strain (AID 161);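 further: 0% = growth of cultures given vehicle only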; details: S. cerevisiae sgs1 mgt1 strain, stronger effect = higher value
# Summary of the method: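 Read-out: growth inhibition vs vehicle controls. Cells: mutant yeast strain deficient in DNA damage repair.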
# [9] = NCI Yeast Anticancer Drug Screen. Data for the CLN2oe strain (AID 163);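 further: 0% = growth of vehicle-only control cultures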; details: S. cerevisiae CLN2oe strain, stronger effect = higher value
# Summary of the method: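 Growth of a genetically modified yeast strain is measured after compound exposure and compared with cultures given vehicle alone.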
# [10] = NCI Yeast Anticancer Drug Screen. Data for the cln2 rad14 strain (AID 165);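 further: 0% = growth equal to vehicle treated cultures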; details: S. cerevisiae cln2 rad14 strain, stronger effect = higher value
# Summary of the method: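 Compounds are applied to the cln2 rad14 yeast strain, and growth is then compared with that of vehicle-treated cultures to give inhibition.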
# [11] = NCI Yeast Anticancer Drug Screen. Data for the bub3 strain (AID 167); details: S. cerevisiae bub3 mutant strain, stronger effect = higher value
# Summary of the method: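 Part of a panel of yeast mutants defective in DNA damage repair or cell cycle regulation. Each strain is grown with compound, and inhibition is calculated relative to solvent-treated cultures.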
# [12] = NCI Yeast Anticancer Drug Screen. Data for the wt2 strain (AID 169);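 further: 0% = growth of vehicle-treated yeast cultures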; details: S. cerevisiae wt2 strain growth inhibition, stronger effect = higher value
# Summary of the method: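 This strain belongs to a panel of yeast strains with defined genetic alterations in DNA damage repair or cell cycle control. Compounds are applied, and growth inhibition is measured against vehicle-treated cultures.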
# [13] = NCI Yeast Anticancer Drug Screen. Data for the mlh1 strain (AID 171);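 further: 0% = growth of vehicle-treated control cultures of the same strain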; details: S. cerevisiae mlh1 strain growth inhibition, stronger effect = higher value
# Summary of the method: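 Growth of the mutant yeast strain after compound exposure, expressed as inhibition relative to vehicle-only controls.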
# [14] = NCI Yeast Anticancer Drug Screen. Data for the sgs1 strain (AID 173);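 further: 0% = growth of vehicle-only control cultures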; details: S. cerevisiae sgs1 mutant, stronger effect = higher value
# Summary of the method: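 Growth of a yeast strain bearing a defined genetic alteration is measured after compound treatment. Inhibition is expressed relative to vehicle-only controls.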
# [15] = NCI Yeast Anticancer Drug Screen. Data for the mlh1 rad18 strain (AID 175); details: S. cerevisiae mlh1 rad18 strain growth inhibition, stronger effect = higher value
# Summary of the method: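 Read-out is yeast growth inhibition, calculated against vehicle-only controls. The compound was applied to a strain engineered with DNA damage repair alterations.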
# [16] = NCI Yeast Anticancer Drug Screen. Data for the rad18 strain (AID 177); details: S. cerevisiae rad18 mutant growth inhibition, stronger effect = higher value
# Summary of the method: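 Growth of the mutant yeast strain after compound exposure, normalised to vehicle-only cultures.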
# [17] = at 5.0 µM (retest, dose inferred, filed as 0.5)
# [18] = at 50.0 µM (retest, dose inferred, filed as 5.0)
compound,measurement,setting,value
NC1=NS(=O)(=O)N=C(N)C1=Cc1ccc([N+](=O)[O-])o1,growth inhibition,[1]; at 1.2 µM,-23%
same,growth inhibition,[1]; at 3.7 µM,-14%
same,growth inhibition,[1]; at 11.0 µM,20%
same,growth inhibition,[1]; at 33.0 µM,82% (active)
same,growth inhibition,[1]; at 100.0 µM,97% (active)
same,growth inhibition,[2]; at 1.2 µM,-20%
same,growth inhibition,[2]; at 3.7 µM,-11%
same,growth inhibition,[2]; at 11.0 µM,-6%
same,growth inhibition,[2]; at 33.0 µM,-18%
same,growth inhibition,[2]; at 100.0 µM,98% (active)
same,growth inhibition,[3]; at 1.2 µM,0%
same,growth inhibition,[3]; at 3.7 µM,18%
same,growth inhibition,[3]; at 11.0 µM,64%
same,growth inhibition,[3]; at 33.0 µM,88% (active)
same,growth inhibition,[3]; at 100.0 µM,97% (active)
same,growth inhibition,[4]; at 1.2 µM,7%
same,growth inhibition,[4]; at 3.7 µM,16%
same,growth inhibition,[4]; at 11.0 µM,12%
same,growth inhibition,[4]; at 33.0 µM,33%
same,growth inhibition,[4]; at 100.0 µM,99% (active)
same,growth inhibition,[5]; at 1.2 µM,6%
same,growth inhibition,[5]; at 3.7 µM,21%
same,growth inhibition,[5]; [17],3%
same,growth inhibition,[5]; at 11.0 µM,42%
same,growth inhibition,[5]; at 33.0 µM,78% (active)
same,growth inhibition,[5]; [18],77% (active)
same,growth inhibition,[5]; at 50.0 µM,88% (active)
same,growth inhibition,[5]; at 100.0 µM,97% (active)
same,growth inhibition,[6]; at 1.2 µM,-20%
same,growth inhibition,[6]; at 3.7 µM,-25%
same,growth inhibition,[6]; [17],-20%
same,growth inhibition,[6]; at 11.0 µM,-15%
same,growth inhibition,[6]; at 33.0 µM,10%
same,growth inhibition,[6]; [18],14%
same,growth inhibition,[6]; at 50.0 µM,93.8% (active)
same,growth inhibition,[6]; at 100.0 µM,98% (active)
same,growth inhibition,[7]; at 1.2 µM,-7%
same,growth inhibition,[7]; at 3.7 µM,-8%
same,growth inhibition,[7]; at 11.0 µM,-9%
same,growth inhibition,[7]; at 33.0 µM,1%
same,growth inhibition,[7]; at 100.0 µM,97% (active)
same,growth inhibition,[8]; [17],-6%
same,growth inhibition,[8]; [18],43%
same,growth inhibition,[8]; at 50.0 µM,92.7% (active)
same,growth inhibition,[9]; at 1.2 µM,9%
same,growth inhibition,[9]; at 3.7 µM,0%
same,growth inhibition,[9]; at 11.0 µM,-11%
same,growth inhibition,[9]; at 33.0 µM,13%
same,growth inhibition,[9]; at 100.0 µM,99% (active)
same,growth inhibition,[10]; [17],-16%
same,growth inhibition,[10]; [18],25%
same,growth inhibition,[10]; at 50.0 µM,74.7% (active)
same,growth inhibition,[11]; at 1.2 µM,8%
same,growth inhibition,[11]; at 3.7 µM,-11%
same,growth inhibition,[11]; [17],5%
same,growth inhibition,[11]; at 11.0 µM,-22%
same,growth inhibition,[11]; at 33.0 µM,-27%
same,growth inhibition,[11]; [18],47%
same,growth inhibition,[11]; at 50.0 µM,68.5%
same,growth inhibition,[11]; at 100.0 µM,98% (active)
same,growth inhibition,[12]; at 1.2 µM,-41%
same,growth inhibition,[12]; at 3.7 µM,-34%
same,growth inhibition,[12]; at 11.0 µM,-22%
same,growth inhibition,[12]; at 33.0 µM,-6%
same,growth inhibition,[12]; at 100.0 µM,98% (active)
same,growth inhibition,[13]; at 1.2 µM,-7%
same,growth inhibition,[13]; at 3.7 µM,-6%
same,growth inhibition,[13]; at 11.0 µM,2%
same,growth inhibition,[13]; at 33.0 µM,33%
same,growth inhibition,[13]; at 100.0 µM,98% (active)
same,growth inhibition,[14]; at 1.2 µM,-15%
same,growth inhibition,[14]; at 3.7 µM,-10%
same,growth inhibition,[14]; at 11.0 µM,18%
same,growth inhibition,[14]; at 33.0 µM,45%
same,growth inhibition,[14]; at 100.0 µM,98% (active)
same,growth inhibition,[15]; [17],3%
same,growth inhibition,[15]; [18],84% (active)
same,growth inhibition,[15]; at 50.0 µM,88.8% (active)
same,growth inhibition,[16]; at 1.2 µM,11%
same,growth inhibition,[16]; at 3.7 µM,17%
same,growth inhibition,[16]; at 11.0 µM,71% (active)
same,growth inhibition,[16]; at 33.0 µM,89% (active)
same,growth inhibition,[16]; at 100.0 µM,98% (active)
[O-][n+]1c2ccc(O)cc2nc2ccc(Cl)cc21,growth inhibition,[1]; at 1.2 µM,5%
same,growth inhibition,[1]; at 3.7 µM,19%
same,growth inhibition,[1]; at 11.0 µM,45%
same,growth inhibition,[1]; at 33.0 µM,75% (active)
same,growth inhibition,[1]; at 100.0 µM,75% (active)
same,growth inhibition,[2]; at 1.2 µM,4%
same,growth inhibition,[2]; at 3.7 µM,9%
same,growth inhibition,[2]; at 11.0 µM,23%
same,growth inhibition,[2]; at 33.0 µM,34%
same,growth inhibition,[2]; at 100.0 µM,53%
same,growth inhibition,[3]; at 1.2 µM,5%
same,growth inhibition,[3]; at 3.7 µM,16%
same,growth inhibition,[3]; at 11.0 µM,37%
same,growth inhibition,[3]; at 33.0 µM,57%
same,growth inhibition,[3]; at 100.0 µM,56%
same,growth inhibition,[4]; at 1.2 µM,8%
same,growth inhibition,[4]; at 3.7 µM,22%
same,growth inhibition,[4]; at 11.0 µM,34%
same,growth inhibition,[4]; at 33.0 µM,65%
same,growth inhibition,[4]; at 100.0 µM,81% (active)
same,growth inhibition,[5]; at 1.2 µM,6%
same,growth inhibition,[5]; at 3.7 µM,24%
same,growth inhibition,[5]; [17],-5%
same,growth inhibition,[5]; at 11.0 µM,51%
same,growth inhibition,[5]; at 33.0 µM,81% (active)
same,growth inhibition,[5]; [18],17%
same,growth inhibition,[5]; at 50.0 µM,81.9% (active)
same,growth inhibition,[5]; at 100.0 µM,84% (active)
same,growth inhibition,[6]; at 1.2 µM,0%
same,growth inhibition,[6]; at 3.7 µM,9%
same,growth inhibition,[6]; [17],5%
same,growth inhibition,[6]; at 11.0 µM,25%
same,growth inhibition,[6]; at 33.0 µM,41%
same,growth inhibition,[6]; [18],-13%
same,growth inhibition,[6]; at 50.0 µM,75% (active)
same,growth inhibition,[6]; at 100.0 µM,51%
same,growth inhibition,[7]; at 1.2 µM,0%
same,growth inhibition,[7]; at 3.7 µM,8%
same,growth inhibition,[7]; at 11.0 µM,30%
same,growth inhibition,[7]; at 33.0 µM,58%
same,growth inhibition,[7]; at 100.0 µM,73% (active)
same,growth inhibition,[8]; [17],-12%
same,growth inhibition,[8]; [18],-1%
same,growth inhibition,[8]; at 50.0 µM,67%
same,growth inhibition,[9]; at 1.2 µM,0%
same,growth inhibition,[9]; at 3.7 µM,9%
same,growth inhibition,[9]; at 11.0 µM,20%
same,growth inhibition,[9]; at 33.0 µM,34%
same,growth inhibition,[9]; at 100.0 µM,49%
same,growth inhibition,[10]; [17],-4%
same,growth inhibition,[10]; [18],9%
same,growth inhibition,[10]; at 50.0 µM,43.1%
same,growth inhibition,[11]; at 1.2 µM,5%
same,growth inhibition,[11]; at 3.7 µM,2%
same,growth inhibition,[11]; [17],-7%
same,growth inhibition,[11]; at 11.0 µM,23%
same,growth inhibition,[11]; at 33.0 µM,41%
same,growth inhibition,[11]; [18],11%
same,growth inhibition,[11]; at 50.0 µM,78.8% (active)
same,growth inhibition,[11]; at 100.0 µM,59%
